32 compounds from PubChem BioAssay (NCATS) can be followed below.

Molecules are shown by their SMILES. Inconclusive results are not listed. Activity calls are given as the source filed them. The call rests on the fitted dose curve.

Chain of Atrial natriuretic peptide receptor 1 (Homo sapiens) (P16066 whole entry, looked up, the tested form may be a part): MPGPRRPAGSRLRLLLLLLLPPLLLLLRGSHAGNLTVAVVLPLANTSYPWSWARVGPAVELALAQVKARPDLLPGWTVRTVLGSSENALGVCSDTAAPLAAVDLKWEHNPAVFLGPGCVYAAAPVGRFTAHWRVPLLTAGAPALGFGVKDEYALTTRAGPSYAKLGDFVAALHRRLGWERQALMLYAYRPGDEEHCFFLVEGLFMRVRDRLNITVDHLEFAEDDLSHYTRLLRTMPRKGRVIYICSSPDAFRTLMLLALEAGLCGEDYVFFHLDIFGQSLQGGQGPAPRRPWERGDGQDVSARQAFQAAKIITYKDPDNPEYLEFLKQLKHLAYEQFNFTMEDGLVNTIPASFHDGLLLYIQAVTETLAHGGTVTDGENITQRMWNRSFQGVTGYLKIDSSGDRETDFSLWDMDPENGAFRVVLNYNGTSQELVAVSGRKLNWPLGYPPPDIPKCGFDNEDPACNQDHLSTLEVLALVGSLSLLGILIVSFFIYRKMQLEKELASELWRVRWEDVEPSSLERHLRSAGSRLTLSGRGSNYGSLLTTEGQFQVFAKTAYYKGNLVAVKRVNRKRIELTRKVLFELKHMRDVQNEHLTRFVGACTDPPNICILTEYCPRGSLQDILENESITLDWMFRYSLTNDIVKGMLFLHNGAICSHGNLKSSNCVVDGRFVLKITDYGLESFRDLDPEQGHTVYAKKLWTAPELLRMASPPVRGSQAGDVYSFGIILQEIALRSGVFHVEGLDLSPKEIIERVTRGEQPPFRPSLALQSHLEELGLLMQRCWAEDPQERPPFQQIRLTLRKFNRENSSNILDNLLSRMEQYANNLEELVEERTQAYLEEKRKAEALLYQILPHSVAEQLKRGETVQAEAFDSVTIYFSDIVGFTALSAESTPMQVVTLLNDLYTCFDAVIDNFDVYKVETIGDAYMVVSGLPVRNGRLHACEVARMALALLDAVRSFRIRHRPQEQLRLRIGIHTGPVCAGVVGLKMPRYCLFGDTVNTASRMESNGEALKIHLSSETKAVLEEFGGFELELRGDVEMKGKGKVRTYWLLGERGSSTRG

This assay deals with Atrial natriuretic peptide receptor 1 (Homo sapiens) (UniProt P16066). Put plainly: Natriuretic polypeptide receptor (hNpr1) antagonism - Pilot CMLD screen (AID 1347052). The conditions noted are these: HEK293 hNpr1 GloSensor cGMP luminescence, ANP-stimulated; series mostly up to 9.22 µM. How it is done:
In order to identify small molecular compounds that inhibit the hNpr1 receptor we developed a high-throughput assay to measure inhibition of the guanylate cyclase activity of the receptor. cGMP production was measured using a circular permutated Firefly luciferase (FLuc) enzyme functionally linked to the cGMP binding domain of human phosphodiesterase 5 (GloSensor technology pGS-40F, (Fan, F. et al. 2008). The cGMP-sensor was expressed in human embryonic kidney 293 (HEK-293) cells and FLuc activity was measured after stimulation with hNrp agonist peptide. hNrp agonists activates the receptor's associated guanylyl cyclase (GC) domain producing cGMP which then binds to the GloSensor resulting in FLuc activation, the enzymatic activity of which can be measured as bioluminescence with addition of luciferin substrate.
This assay was initially piloted by testing with a small library of specialty compounds.
PROTOCOL TABLES (as described by Inglese J, Shamu CE and Guy RK. 2007)
SEQUENCE No. (e.g., 1, 2, 3, etc.); […] (e.g., Cells, Incubation, Reagent, etc.); VALUE and DESCRIPTION.
1. Cells. Seed 1500 HEK293 cGMP-sensor cells expressing hNpr1 per well in 4uL into Greiner 1536-well white/solid bottom high base, tissue culture-treated plates.
2. Incubation. Incubate plated cells at 37C in 5% CO2, 95% RH overnight.
3. Reagent. Add 1uL per well GloSensor reagent from Promega (2% final concentration) or CO2 independent media vehicle control to respective columns of Greiner 1536-well plates.
4. Incubation. Incubate plated cells at room temperature for 2 h, protect from light.
5. Compounds. Library compounds and A-71915 control added at 23 nL per well, transferred by Pin Tool.
6. Incubation. Incubate plated cells for 30 min. at room temperature, protect from light.
7. Detector. GloSensor baseline pre-read luminescence measured using CCD-based camera (Viewlux).
8. Compound. Add 1uL of hNppA peptide to 0.1 nM final concentration to stimulate hNpr1 or CO2 independent media as vehicle control.
9. Incubation. Incubate treated cells at room temperature for 20 min., protect from light.
10. Detector. GloSensor post-hNppA luminescence measured using CCD-based camera (Viewlux).
NOTES (numbers refer to Sequence numbers above)
1. HEK293 cells expressing hNpr1 and GIP/pGS-40F grown to 85-95% confluence (48-72 h) in T175 culture flasks (CO2 independent media supplemented with 10% FBS, 1% Pen/Strep antibiotics and 1 ug/mL puromycin). Trypsinize and harvest cells from T175 culture flasks and filter through 40 um cell strainer. Cells counted with Invitrogen Countess (30,000,000 - 50,000,000 cells/flask). Cells diluted to a final concentration of 375 cells/uL in CO2 independent media and a Millipore multidrop used to dispense 1500 cells per well (4uL/well) into 13 1536-well Greiner White/Solid bottom, high base tissue-culture treated (TC) plates and one Aurora 1536-well Black/Clear bottom, low base, TC plate (for visual inspection of cell health throughout the duration of the assay).
2. Cells incubated overnight at ambient temperature, 24 h. at 37C in 95% RH incubator protected from light, covered with metal lid with gas-exchange holes.
3. Prepare GloSensor Reagent (Promega): Reconstitute GloSensor luciferase substrate by adding 8.2mL Hepes buffer to 250mg substrate, mix well, protect from light and stored at -80C. Prepare a fresh 12% GloSensor solution in CO2 independent supplemented plating media (see above). Mix well and store at ambient temperature, protected from light. 1uL 12% GloSensor Luciferase Reagent added (2% final concentration) to respective columns of 13 x 1536-well Greiner plate with BioRaptr, 1uL CO2 independent plating media added to respective columns as vehicle control with BioRaptr.
4. Cells incubated for 2 h. at ambient temperature, protected from light with metal lid with gas-exchange holes.
5. A-71915 stock solution prepared (10 mM in DMSO). […]
For `COC(=O)C12CC3=CCC4C(=O)N(c5ccccc5)C(=O)C4C3Cc3ccccc3[C@H]1CNC2=O` (some centres not stated), the call was inactive.
On to `COC(=O)[C@@]1(C=C[C@@H](C)[C@H](OC)c2ccccc2Br)[C@@H]2Oc3ccccc3[C@@H]21`, for which the call was inactive.
As to `COC(=O)C1c2c(n(C)c3ccccc23)[C@H]2[C@@H](C)[C@H](OC)c3ccccc3[C@@H]12` (some centres not stated), the call was inactive.
Take `CO[C@@H]1c2ccccc2[C@H]2C(C(=O)O)c3c(n(C)c4ccccc34)[C@H]2[C@H]1C` (some centres not stated): the compound was classed as inactive.
In the case of `COC(=O)[C@]12C[C@@H]3CCN(C(=O)N[C@@H]1c1ccccc1)[C@@]32C`, the result was inactive.
For `CC(=O)[C@]12C[C@@H]3CCN(C(=O)N[C@@H]1c1ccccc1)[C@@]32C`, the call was inactive.
Regarding `COC(=O)C1(C)C2CC(C)C(c3ccccc32)N1C(=O)C(F)(F)F` (configuration not stated), the outcome was inactive.
With `CCC[C@]12CCN3C(=O)N[C@@H](c4ccccc4)[C@](C(=O)OCC)(C1)[C@H]32`, the outcome was inactive.
As to `COC(=O)[C@@]12Cc3ccccc3[C@H]1C[C@H](C)[C@@H](C)N2C(=O)C(F)(F)F`, the result was inactive.
As to `COC(=O)[C@@]1(C=C2c3ccc(F)cc3[C@@H](OC)[C@@H]2C)[C@@H]2c3ccccc3O[C@@H]21`, the call was inactive.
For the compound `COC(=O)C1=C[C@H]([C@@H](C)[C@H](OC)c2ccccc2Br)[C@H]2[C@H]1c1ccccc1N2C`, the outcome was inactive.
For `COC(=O)C1=NN=C(C(=O)OC)[C@@]2(C)c3ccccc3NC12` (some centres not stated), the compound was classed as inactive.
With `CCOC(=O)[C@]12C[C@]3(C)CCCN(C(=O)N[C@@H]1c1ccccc1)[C@@H]32`, the compound was called inactive.
`CC(=O)[C@]12[C@H](c3ccccc3)[C@@H]3CCN(C(=O)N[C@H]1c1ccccc1)[C@@]32C`: the compound was classed as inactive.
For the compound `COC(=O)[C@@H]1[C@@H](c2ccccc2)[C@H]2C(=O)c3c(OC)cc(OC)cc3O[C@@]12c1ccc(OC)cc1`, the result was inactive.
With `COC(=O)[C@@]1(C=C2c3ccccc3[C@@H](OC)[C@@H]2C)[C@@H]2Oc3ccccc3[C@@H]21` the entry was “inactive”; with `COC(=O)C1=C2CCO[C@@H]2[C@H]2[C@@H](C)[C@H](OC)c3ccccc3[C@H]12`, “inactive”; with `CCOC(=O)[C@@]12C3[C@@H](CCN3C(=O)N[C@@H]1c1ccccc1)[C@@H]2C` (some centres not stated), “inactive”.
Regarding `C=C(C)C(=O)CP(=O)(OCC)OCC`, the call was inactive.
On to `COC(=O)C1=C2CCO[C@H]2[C@@H]2[C@@H](C)[C@H](OC)c3ccccc3[C@@H]12`, for which the compound was classed as inactive.
Consider `CCOC(=O)[C@]12C[C@@H]3CCN(C(=O)N(C(C)=O)[C@@H]1c1ccccc1)[C@@H]32`, for which the compound was called inactive.
Regarding `CC(=O)[C@@]12C3[C@@H](CCN3C(=O)N[C@H]1c1ccccc1)[C@H]2c1ccccc1` (some centres not stated), the compound was called inactive.
In the case of `C=C1[C@@H]2CCN3C(=O)N[C@@H](c4ccccc4)[C@@]1(C(=O)OCC)C23` (some centres not stated), the compound was called inactive.
Consider `CCOC(=O)[C@]12C[C@@H]3OCCN(C(=O)N[C@@H]1c1ccccc1)[C@@H]32`, for which the compound was classed as inactive.
With `CC(=O)[C@]12C[C@]3(C)CCCN(C(=O)N[C@@H]1c1ccccc1)C32` (some centres not stated) the entry was “inactive”; with `CCOC(=O)[C@]12C[C@]3(OC)CCN(C(=O)N[C@@H]1c1ccccc1)[C@@H]32`, “inactive”; with `CC(=O)[C@]12C[C@@H]3CCCN(C(=O)N[C@@H]1c1ccccc1)[C@@H]32`, “inactive”.
With `COC(=O)C1=C2CCCO[C@H]2[C@@H]2[C@@H](C)[C@H](OC)c3ccccc3[C@@H]12` the entry was “inactive”; with `CCOC(=O)[C@]12C[C@]3(C)CCN(C(=O)N[C@@H]1c1ccccc1)[C@@H]32`, “inactive”; with `CCOC(=O)[C@@]12[C@@H]3[C@@H](CCN3C(=O)N[C@H]1c1ccccc1)C2(C)C`, “inactive”.
As for `COC(=O)C1C2CC(C)C(c3ccccc32)N1C(=O)C(F)(F)F` (configuration not stated), the entry is “inactive”; as for `COC(=O)[C@@]1(C=C2c3ccc(F)cc3[C@@H](OC)[C@@H]2C)[C@@H]2Oc3ccccc3[C@@H]21`, “inactive”.
